Results filed as inconclusive are left out. Where a call stands in place of a potency, no number is given. The source made the active and inactive calls. Unless noted, calls come from the whole dose curve.
test: qHTS assay for small molecule agonists of the antioxidant response element (ARE) signaling pathway (AID 743202; active = well fitted activation curve with a large enough effect in the signal ratio in the repeat runs, not every such curve was filed as active; the % refers to the signal ratio); details: HepG2 ARE-bla reporter, beta-lactamase FRET, 16 h; series mostly up to 73.3 µM
Procedure, shortened: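 Steps: seed ARE-bla HepG2 cells (2,000/well); incubate 5 h at 37 C; add compounds by pin tool; incubate 16 h at 37 C; add FRET substrate; read fluorescence after 2 h at RT.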
Potency is the fitted concentration of half-maximal effect.

SMILES | Potency
Brc1cc(Br)c(Oc2cc(Br)c(Br)cc2Br)cc1Br | inactive
CC1CC(C)C(=O)C1=O (configuration not stated) | inactive
O=C(OCC(O)CO)c1ccccc1Nc1ccnc2cc(Cl)ccc12 (configuration not stated) | 11.9 µM (active)
CCCCCCCCN | inactive
O=Cc1c2ccccc2c(Cl)c2ccccc12 | 29.9 µM (active)
CCC=CC#N | inactive
C=C1CCC2CC1C2(C)C (configuration not stated) | inactive
C=C1c2cccc(O)c2C(O)=C2C(=O)[C@]3(O)C(O)=C(C(N)=O)C(=O)[C@@H](N(C)C)[C@@H]3[C@@H](O)[C@H]12 | inactive
Cc1cscn1 | inactive
CCC(OCCCOC)OC(C)=O (configuration not stated) | inactive
CC/C=C1/OC(=O)c2ccccc21 | inactive
CCOC(=O)OC(C)OC(=O)[C@@H]1N2C(=O)[C@@H](NC(=O)[C@H](N)c3ccccc3)[C@H]2SC1(C)C (some centres not stated) | inactive
CC1CC(OC(=O)C(O)c2ccccc2)CC(C)(C)N1C (configuration not stated) | inactive
CC(CO)CO | inactive

test: qHTS assay for small molecule agonists of the antioxidant response element (ARE) signaling pathway - cell viability counter screen (AID 743203); details: ARE-bla HepG2 viability, CellTiter-Glo luminescence, 16 h; series mostly up to 73.3 µM; note: nearly all actives have a fitted effect of over 55% in size
Procedure, shortened: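 Viability counter screen: stably transfected ARE-bla HepG2 line, 16 hrs compound exposure at 37C/5% CO2, ATP-based CellTiter-Glo luminescence measured in the reporter wells.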

SMILES | Potency
CC1CC(C)C(=O)C1=O (configuration not stated) | inactive
O=C=Nc1cccc(C(F)(F)F)c1 | inactive
CCCCN1CCCC1C(=O)Nc1c(C)cc(C)cc1C (configuration not stated) | inactive
O=C(OCC(O)CO)c1ccccc1Nc1ccnc2cc(Cl)ccc12 (configuration not stated) | inactive
O=Cc1c2ccccc2c(Cl)c2ccccc12 | inactive
CO/N=C(/C(=O)N[C@@H]1C(=O)N2C(C(=O)O)=C(COC(N)=O)CS[C@H]12)c1ccco1 | inactive
Cc1ccc(OC(=O)c2ccccc2O)cc1 | inactive
CC(C)C=O | inactive
Cc1cscn1 | inactive
CCC(OCCCOC)OC(C)=O (configuration not stated) | inactive
CC/C=C1/OC(=O)c2ccccc21 | inactive
COc1cc(N)c(Cl)cc1C(=O)NC1CCN(CCCOc2ccc(F)cc2)CC1OC (configuration not stated) | inactive
O=C(Nc1cccc2c(=O)cc(-c3nn[nH]n3)oc12)c1ccc(OCCCCc2ccccc2)cc1 | 29.8 µM (active)
Cc1ccccc1N=C(N)Nc1ccccc1C | inactive
CCOC(=O)OC(C)OC(=O)[C@@H]1N2C(=O)[C@@H](NC(=O)[C@H](N)c3ccccc3)[C@H]2SC1(C)C (some centres not stated) | inactive
CC1=Nc2ccc3ccccc3c2C1(C)C | inactive
CC(C)c1nc(CN(C)C(=O)N[C@H](C(=O)N[C@@H](Cc2ccccc2)C[C@H](O)[C@H](Cc2ccccc2)NC(=O)OCc2cncs2)C(C)C)cs1 | inactive
O=C(/C=C/c1ccccc1)OCCc1ccccc1 | inactive
CN1C(=O)OC(C)(C)C1=O | inactive
CC1CC(OC(=O)C(O)c2ccccc2)CC(C)(C)N1C (configuration not stated) | inactive
Cc1ccc(CO)cc1 | inactive
O=C1c2ccccc2C(=O)C1c1nc2ccccc2c(Br)c1O | inactive
CCCCCCCCCCC(=O)O | inactive
